“And” between values parts separate entries of the source, which are not always exact repeats. Equal entries are not always repeated. About 83,000 compounds went through this panel and 20% of them were active in at least one assay; those are over-represented in the sample as a whole.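 How to read the values: 0–100, growth inhibition (40 = 60% inhibited); 0, no net growth; -100 to 0, cell death (-40 = 40% of starting cells died; -100 = all dead).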 The source made the active and inactive calls. How the source made its calls: active means growth percent below 10; inactive means the rest.
Key:
Experiment in all cases: NCI-60 one-dose screen, 48 h (100 = growth as untreated, 0 = no growth, -100 = all killed)
Conditions in all cases: 10 µM unless noted
NCI-H23 lung = test system: NCI-H23 lung
NCI-H226 lung = test system: NCI-H226 lung
NCI-H322M lung = test system: NCI-H322M lung
HOP-62 NSCLC = test system: HOP-62 NSCLC
NCI-H460 lung = test system: NCI-H460 lung
HOP-92 NSCLC = test system: HOP-92 NSCLC
NCI-H522 lung = test system: NCI-H522 lung
A549/ATCC NSCLC = test system: A549/ATCC NSCLC
786-0 renal = test system: 786-0 renal
COLO 205 colon = test system: COLO 205 colon
DU-145 prostate = test system: DU-145 prostate
K-562 leukemia = test system: K-562 leukemia
MALME-3M melanoma = test system: MALME-3M melanoma
MDA-MB-231 breast = test system: MDA-MB-231 breast
RXF 393 renal = test system: RXF 393 renal
SF-268 CNS = test system: SF-268 CNS
SF-295 CNS = test system: SF-295 CNS
SF-539 CNS = test system: SF-539 CNS
UACC-257 melanoma = test system: UACC-257 melanoma
M14 melanoma = test system: M14 melanoma

Measured: growth

Cn1cc(-c2cc(N)n3nc(-c4c[nH]c5ccccc45)cc3n2)c2cc(F)ccc21
inactive: NCI-H23 lung 44.7% | NCI-H226 lung 91.4% | NCI-H322M lung 65.1% | HOP-92 NSCLC 31.3% | A549/ATCC NSCLC 13.7% | DU-145 prostate 46.2% | MALME-3M melanoma 76.8% | RXF 393 renal 148% | SF-268 CNS 65.3% | UACC-257 melanoma 45.7%
active: HOP-62 NSCLC -22.1% | NCI-H460 lung -23.9% | NCI-H522 lung -61.8% | 786-0 renal -2.12% | COLO 205 colon -47.4% | K-562 leukemia 3.57% | MDA-MB-231 breast -52.2% | SF-295 CNS -50.8% | SF-539 CNS -61.9% | M14 melanoma -0.365%

Cc1[nH]nc2ccc3nc(-c4cn[nH]c4C(F)(F)F)c4c(c3c12)CCCC4
inactive: K-562 leukemia 14.9% | SF-268 CNS 18% | UACC-257 melanoma 17.8%
active: NCI-H23 lung -8.3% | NCI-H226 lung -5.98% | NCI-H322M lung 2.15% | HOP-62 NSCLC 5.21% | NCI-H460 lung 1.29% | HOP-92 NSCLC -18.3% | NCI-H522 lung -54% | A549/ATCC NSCLC -2.97% | 786-0 renal -21.2% | COLO 205 colon -18.6% | DU-145 prostate 5.72% | MALME-3M melanoma -24% | MDA-MB-231 breast -14.8% | RXF 393 renal -79.6% | SF-295 CNS -12.9% | SF-539 CNS -67.2% | M14 melanoma 3.29%

COC(=O)c1c(C(=O)OC)c2c3ccccc3c3ccccc3n2c1C(=O)C(F)(F)F
inactive: NCI-H23 lung 89.1% | NCI-H226 lung 80% | NCI-H322M lung 101% | HOP-62 NSCLC 107% | NCI-H460 lung 105% | HOP-92 NSCLC 97.2% | NCI-H522 lung 96.4% | A549/ATCC NSCLC 111% | 786-0 renal 102% | COLO 205 colon 108% | DU-145 prostate 106% | K-562 leukemia 97.2% | MALME-3M melanoma 104% | MDA-MB-231 breast 81.6% | RXF 393 renal 101% | SF-268 CNS 101% | SF-295 CNS 94.3% | SF-539 CNS 95.2% | UACC-257 melanoma 111% | M14 melanoma 97%

Oc1ccc(F)c(Nc2nc(SCCN3CCOCC3)nc3c2cnn3CC(Cl)c2ccc(Br)cc2)c1 (stereo not given)
active: NCI-H460 lung 3.31% | HOP-92 NSCLC 1.93% | K-562 leukemia -3.32% | MALME-3M melanoma 1.03% | MDA-MB-231 breast -17.6% | RXF 393 renal -48.4% | SF-295 CNS 2.35%
inactive: NCI-H23 lung 26.3% | NCI-H226 lung 29.2% | NCI-H322M lung 80.2% | HOP-62 NSCLC 30.3% | NCI-H522 lung 29.2% | A549/ATCC NSCLC 23.9% | 786-0 renal 61.2% | COLO 205 colon 94.6% | DU-145 prostate 34% | SF-268 CNS 24.1% | SF-539 CNS 17.3% | UACC-257 melanoma 14.4% | M14 melanoma 18.8%

COc1cc(C=O)ccc1Oc1nc(Nc2ccc(F)cc2)nc(N(C)C)n1
inactive: NCI-H23 lung 59.8% and 65.8% | NCI-H226 lung 75.4% and 81.6% | NCI-H322M lung 96.5% and 78.9% | HOP-62 NSCLC 90% and 85.7% | NCI-H460 lung 80.2% and 52.3% | HOP-92 NSCLC 87.3% and 65.7% | NCI-H522 lung 88.6% and 82.1% | A549/ATCC NSCLC 95.1% and 91% | 786-0 renal 78.4% and 52% | COLO 205 colon 110% and 103% | DU-145 prostate 90% and 72.7% | K-562 leukemia 55.6% and 35.2% | MALME-3M melanoma 75.8% and 82.1% | MDA-MB-231 breast 90.1% and 76.2% | RXF 393 renal 91.9% and 64.9% | SF-268 CNS 73.2% and 66.9% | SF-295 CNS 65.5% and 82.7% | SF-539 CNS 92.9% and 42.8% | UACC-257 melanoma 57.7% and 102% | M14 melanoma 93.4% and 65.3%

CCCCCCCOc1ccc(S(=O)(=O)Nc2ccc(C)c(F)c2C(=O)O)cc1
inactive: NCI-H23 lung 93.2% | NCI-H226 lung 88% | NCI-H322M lung 100% | HOP-62 NSCLC 98% | NCI-H460 lung 102% | NCI-H522 lung 84.3% | A549/ATCC NSCLC 103% | 786-0 renal 95% | COLO 205 colon 122% | DU-145 prostate 104% | K-562 leukemia 88.4% | MALME-3M melanoma 91.3% | MDA-MB-231 breast 96% | RXF 393 renal 114% | SF-268 CNS 101% | SF-295 CNS 89.3% | SF-539 CNS 102% | UACC-257 melanoma 102% | M14 melanoma 96.4%
active: HOP-92 NSCLC 8.57%

COc1ccccc1/C=C/c1cccc(NC(=S)NCCCCN(C)C)c1
active: NCI-H23 lung -97.5% | NCI-H226 lung -71.5% | NCI-H322M lung -87.4% | HOP-62 NSCLC -51.1% | NCI-H460 lung -74.2% | HOP-92 NSCLC -60.9% | NCI-H522 lung -66% | A549/ATCC NSCLC -51.7% | 786-0 renal -55.3% | COLO 205 colon -68.2% | DU-145 prostate -69% | K-562 leukemia 1.56% | MALME-3M melanoma -90.6% | MDA-MB-231 breast -89.8% | RXF 393 renal -94.2% | SF-268 CNS 6.05% | SF-295 CNS -100% | SF-539 CNS -93% | UACC-257 melanoma -82.6% | M14 melanoma -74%
